Results: PubChem BioAssay (NCI)
Where “and” joins values, the source holds several entries; their conditions need not be identical. Identical values can stand only once. The panel holds about 83,000 compounds, 20% with a hit somewhere; the sample as a whole holds those more often.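 Testing used 96-well plates and a 48-hour single-concentration exposure. Example: -40 means 40% of the starting cells died.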 Values without a mark were called inactive. Calls of active or inactive are those of the source. Rule for the calls: active = growth percent below 10; inactive = the rest.

Each molecule was assayed on MDA-MB-468 breast (assay: NCI-60 one-dose screen, 48 h (100 = growth as untreated, 0 = no growth, -100 = all killed)). Conditions: 10 µM unless noted.

Structure (SMILES) | growth
Cc1[nH]c(C(=O)Nc2ccc(C(N)=O)cc2N2CCOC(C)C2)c(Cl)c1Cl (stereo not given) | 102%
CN1CCC(OC2c3ccccc3CCc3ccccc32)CC1 | 89.6%
CC(C)CCN(CCCNc1c2c(nc3ccccc13)CCCC2)CCC(C)C | 57.2%
CCOC(=O)c1c(C)nn(CC(O)c2ccccc2)c1NC(=O)Nc1cccc(F)c1 (stereo not given) | 82.6%
Nc1c(C(=O)Nc2ccccc2Cl)sc2nc3c(cc12)CCCCCC3 | -1.41% (active)
COc1ccc([N+](=O)[O-])c(C(=O)O)c1 | 96.4%
NNc1cccc(/C=C/c2ccccc2)cc1=O | 38.3%
NC(N)=N/N=C/c1ccc(-c2ccc(-c3cc(Cl)cc(Cl)c3)s2)cc1 | -47.1% (active)
COc1cc2c(cc1OC)C(=O)OC2 | 97.1%
Cc1nc2nc(SCC(=O)O)[nH]c2c(=O)[nH]1 | 106%
CC(=O)OC[C@]12CC[C@@H](c3cn(Cc4ccc(Cn5cc([C@@H]6CC[C@]7(COC(C)=O)CC[C@]8(C)[C@H](CC[C@@H]9[C@@]%10(C)CC[C@H](OC(C)=O)C(C)(C)[C@@H]%10CC[C@]98C)[C@@H]67)nn5)cc4)nn3)[C@@H]1[C@H]1CC[C@@H]3[C@@]4(C)CC[C@H](OC(C)=O)C(C)(C)[C@@H]4CC[C@@]3(C)[C@]1(C)CC2 | 102%
S=P(N1CC1)(N1CC1)N1CC1 | 106% and 67.8%
C=C1CCC2C3(C)COC(c4ccccc4Br)OC3CCC2(C)C1C/C=C1/C(=O)OCC1OC(C)=O (stereo not given) | -34.3% (active)
CCCCCCCCCCNCCSS(=O)(=O)O | 110%
CCN(CC)CCOC(COc1cc(C)cc(C)c1)COc1cc(C)cc(C)c1 | 9.41% (active)
CC1(C)N=C(N)N=C(N)N1c1cc(Cl)ccc1Cl | 53.5%
NC1=NC(c2ccccc2)C2=C(N1)/C(=C/c1ccccc1)CCC2 (stereo not given) | 89.6%
COc1ccc(-c2nc(SCCC(C)C)nc(N/N=C\c3cccc(Cl)c3)c2C#N)cc1 | 95.9%
O=C(C(=O)N1CCCC1)c1cn(CCCn2cc(C(=O)C(=O)N3CCCC3)c3cc(Br)ccc32)c2ccc(Br)cc12 | 70.4%
O=c1c2cc(F)cc(Cl)c2sc2c(Cl)nc3ccccc3c12 | 99%

Structure (SMILES) | growth
O=C1/C(=C\c2cn(C(=O)c3ccc(Cl)cc3)c3ccccc23)c2ccccc2N1C(=O)c1ccc(Cl)cc1 | 51.7%
O=CCCCOCc1ccccc1 | 112%
COC(=O)C1=NNC(=S)N(c2cc(C)[nH]n2)C(=O)C1 | 108%
COCCCNc1nc(NC(=O)c2ccc(F)cc2C)cc(-c2cccnc2)n1 | 111%
CC1(C)OC2COC3(C(=O)O)OC(C)(C)OC3C2O1 (stereo not given) | 93.6%
O=C1COc2ccccc2C(=O)N1CCCCNc1ccccc1 | 94.5%
CCCCn1cnc(-c2cc(-c3ccccc3)cc(C(F)(F)F)c2)n1 | 99%
COc1ccc(Oc2[nH]n(C3=Nc4ccccc4Sc4ccccc43)c(=O)c2C#N)cc1 | 98.5%
CCCCOC(=O)Oc1ccc(C(=O)Oc2ccc(OCC)cc2)cc1 | 113%
CC(C)(C)c1ccc(/C=C/C(=O)Nc2ccc(O)cc2)cc1 | 92.2%
Fc1ccc2[nH]cc(-c3nc(-c4c[nH]c5ccncc45)cs3)c2c1 | -65.6% (active)
O=C(O)/C=C\C(=O)Nc1ccc2c(c1)Cc1cc(F)ccc1-2 | 109%
C[C@@H](c1ccc2c(c1)[nH]c1ccc(Cl)cc12)c1nc2ccc(Cl)cc2[nH]1 | -37.4% (active)
O=C1Nc2ccccc2/C1=N/c1nc(-c2ccc(Cl)cc2)cs1 | 59%
C=CCC(CCC(CC=C)C(=O)OCC)C(=O)OCC (stereo not given) | 108%
Fc1ccc(/C=C/c2cc(/C=C/c3ccc(F)cc3)n(-c3cc(F)cc(F)c3)n2)cc1 | 108%
Cc1cc(N(CCCNc2ccnc3cc(Cl)ccc23)Cc2ccccn2)nc(N2CCCC2)n1 | 88.3%
COc1cc(C(=O)/C=C/c2c(-c3cccs3)nc3sc(C)cn23)cc(OC)c1OC | -4.34% (active)
C=C(c1ccc(OC)c(/C=C/C(=O)c2cc(OC)c(OC)c(OC)c2)c1)c1cc(OC)c(OC)c(OC)c1 | -8.58% (active)
O=C(N/N=C/[C@H](O)[C@@H](O)[C@@H](O)[C@H](O)CO)c1ccc(NC(=O)c2cccnc2)cc1 | 105%
